Results as given in PubChem BioAssay.
Calls of active or inactive are those of the source.

What follows are compounds tested on XIP peptide (Xip251-270) binding (assay: XIP fragment 251-270 binding compounds – biochemical, small-molecule microarray, fluorescence 635/667 nm, 0.1 µg/mL protein, primary screen (AID 1182)). Conditions: fluorescent protein binding, 635 nm, higher = more signal, called active from +8 up or from −8 down.

Composite z-score, inactive:
COCCOC(=O)N1C(=O)[C@@]2(c3cc(C#CCCO)ccc31)[C@H](c1ccc(OCCO)cc1)N1[C@H](c3ccccc3)[C@H](c3ccccc3)OC(=O)[C@H]1[C@@H]2C(=O)N1CCc2cc(OC)c(OC)cc2C1 0.311, O=C1c2ccccc2C(=O)C2CC([C@H]3Oc4ccccc4S(=O)(=O)N4CCC[C@@H]34)=CCC12 (stereo not given in full) -0.26, O=[N+]([O-])c1ccc(C[n+]2ccc(-c3ccc(CO)cc3)cc2)o1 0.406, Cc1ccc(F)cc1S(=O)(=O)N[C@@H]1CCN(C(=O)c2ccc(OC(C)C)cc2)C1 0.615, COCCOC(=O)N1C(=O)[C@@]2(c3cc(C#CCNC(N)=O)ccc31)[C@H](c1ccc(OCCO)cc1)N1[C@H](c3ccccc3)[C@H](c3ccccc3)OC(=O)[C@H]1[C@@H]2C(=O)N1CCN(c2ncccn2)CC1 -0.299, COCCCNC(=O)[C@]1(CCS(=O)(=O)c2ccccc2)N=C(c2ccc(OCCCO)cc2)O[C@@H]1c1ccccc1 1.47, O=C1O[C@H](c2ccccc2)[C@H](c2ccccc2)N2[C@H]1[C@@H](C(=O)N1CCCCCCC1)[C@]1(C(=O)Nc3ccccc31)[C@H]2c1ccc(O)cc1 4.72, CN(C)C(=O)[C@]1(Cc2ccccc2N=[N+]=[N-])N=C(c2ccc(OCCCO)cc2)O[C@@H]1c1ccccc1CN=[N+]=[N-] 0.304, CCOC(=O)C[C@H]1[C@H](OC(=O)Cc2ccc3c(c2)OCO3)[C@@H](NC(=O)c2ccccc2)c2cc(OCCCO)ccc2N1C(=O)c1ccccc1 -0.0294, CCCc1cc2c(n1Cc1ccc(OC)cc1)C(C)C1CN(C(=O)c3ccccc3)C(C)(C(=O)OC)C21 (stereo not given) -0.0607, COC(=O)[C@@]1(Cc2ccc(OC)cc2)[C@H]2c3cc(C(=O)N(C)C)n(CCF)c3C[C@H]2CN1C(=O)c1ccccc1 0.0026, C[N+](C)(C)CCCCCCNC(=O)[C@@H]1C[C@@H]2C(=O)NCC(=O)N2[C@@H]1c1ccc(O)cc1 0.842, COCC(=C=CC[C@@H](O)c1ccccc1OCCO)C[C@@H](O)COCc1ccccc1 -0.581, CC(C)=CCCC(C)=CC(O)C1C=CC2C(=O)N(c3ccccc3)C(=O)C2N1Nc1ccc([N+](=O)[O-])cc1 (stereo not given) 0.174, COC(=O)[C@@]1(Cc2ccccc2)[C@H]2c3cc(C(=O)N(C)C)n(Cc4ccccn4)c3C[C@H]2CN1C(=O)c1ccccc1 1.08, COCCOC(=O)N1C(=O)[C@@]2(c3cc(C#CC4(O)CCCCCC4)ccc31)[C@H](C(=O)N1CCc3cc(OC)c(OC)cc3C1)[C@H]1C(=O)O[C@H](c3ccccc3)[C@H](c3ccccc3)N1[C@@H]2c1ccccc1OCCO -0.0915, C=CCN1C(=O)[C@@]2(O[C@@H](CCn3cc([C@H](O)c4ccccc4)nn3)[C@H]([Si](C)(C)c3ccc(OC)cc3)[C@H]2C)c2cc(NC(=O)c3ccc(OC)cc3)ccc21 0.593, C#CCNS(=O)(=O)N(C)C 0.153, O=C(O)[C@@]1(Cc2ccccc2)COC(c2ccc(OCCCO)cc2)=N1 -0.781, COc1ccc([Si](C)(C)[C@@H]2[C@@H](CCO)O[C@]3(C(=O)N(Cc4ccccc4)c4ccc(N5CCCCC5=O)cc43)[C@H]2C)cc1 2.38, CC1CC/C=C\[C@H]2OC34C=CCN(Cc5ccccc5)C(=O)[C@H]3N(CCO)C(=O)[C@@H]4C2C(=O)O1 (stereo not given in full) 0.449, C=C(COC)C(=O)CC[C@H](OC(=O)c1ccccc1-c1ccccc1C(=O)O)c1ccc(CO)o1 1.28, C=CC[C@@]1(C(=O)NCCN2CCOCC2)N=C(c2ccc(OCCCO)cc2)O[C@@H]1c1ccccc1 0.202, CC(C)(C)OC(=O)CC[C@@]1(C(=O)N2CCCCC2)N=C(c2ccc(OCCCO)cc2)O[C@@H]1c1ccccc1CN=[N+]=[N-] 1.32, C=CCOC(=O)[C@H]1[C@@H]2C(=O)O[C@@H](c3ccccc3)[C@@H](c3ccccc3)N2[C@@H](c2ccc(OCCOC(=O)[C@H]3C[C@H]4C(=O)N[C@@H](CCCCN(C)C)C(=O)N4[C@H]3c3ccc(O)cc3)cc2)[C@]12C(=O)Nc1ccccc12 0.275
